Source: article PMC7862700, “An all-to-all approach to the identification of sequence-specific readers for epigenetic DNA modifications on cytosine”

Legend:
Test in all cases: DAPPL (digital affinity profiling via proximity ligation, sequencing); 10 mM Tris-HCl pH 7.5, 50 mM NaCl, 1 mM DTT, 4% glycerol, room temperature, 30 min; GST-TFs on glutathione beads, 16-mer random dsDNA library, 0.1% formaldehyde crosslink after washing; high values mean tight binding
FEV = target: T1, FEV (Homo sapiens, UniProt Q99581 1-238); conditions: protein: recombinant; tags: N-terminal GST; dsDNA, one strand shown
T1 sequence: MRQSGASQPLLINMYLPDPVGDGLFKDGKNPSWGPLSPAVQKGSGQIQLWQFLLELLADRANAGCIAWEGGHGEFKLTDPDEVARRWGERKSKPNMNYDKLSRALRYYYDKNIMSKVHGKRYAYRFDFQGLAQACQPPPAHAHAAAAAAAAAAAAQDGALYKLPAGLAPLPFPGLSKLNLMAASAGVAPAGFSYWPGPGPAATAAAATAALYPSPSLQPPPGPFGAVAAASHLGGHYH
Procedure, shortened: (§1)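 In yeast, human transcription factors were expressed with a GST fusion, then pulled down on glutathione beads and given DNA barcodes. Pooled with a tag-only sample, they were exposed to 200 nmole of a 16-mer random double-stranded DNA library (Tris/NaCl/DTT/glycerol buffer, room temperature, 30 min), washed, crosslinked with 0.1% formaldehyde, proximity-ligated using BsaI/T4 ligase for 1 h at 37 °C, PCR-amplified and read on an Illumina NextSeq500. Each hexamer's frequency of reads for a factor, divided by the matching frequency for the tag-only sample, gives the binding signal.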

ETV5 = ETV5 (Homo sapiens, UniProt P41161 1-510); conditions: protein: recombinant; tags: N-terminal GST; dsDNA, one strand shown
Procedure, shortened: as §1

HSF1 = HSF1 (Homo sapiens, UniProt Q00613 1-529); conditions: protein: recombinant; tags: N-terminal GST; chain copies: 3; dsDNA, one strand shown
Procedure, shortened: as §1

SPIC = target: T2, SPIC (Homo sapiens, UniProt Q8N5J4 1-248); conditions: protein: recombinant; tags: N-terminal GST; dsDNA, one strand shown
T2 sequence: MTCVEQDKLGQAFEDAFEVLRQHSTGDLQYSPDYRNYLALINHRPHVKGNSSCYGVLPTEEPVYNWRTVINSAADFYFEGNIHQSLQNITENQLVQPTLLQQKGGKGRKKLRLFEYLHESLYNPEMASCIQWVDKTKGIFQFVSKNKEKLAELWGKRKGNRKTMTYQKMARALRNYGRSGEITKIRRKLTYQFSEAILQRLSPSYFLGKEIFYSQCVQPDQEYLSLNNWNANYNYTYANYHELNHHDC
Procedure, shortened: as §1

ELF4 = ELF4 (Homo sapiens, UniProt Q99607 1-663); conditions: protein: recombinant; tags: N-terminal GST; dsDNA, one strand shown
Procedure, shortened: as §1

ETV2 = target: T3, ETV2 (Homo sapiens, UniProt O00321 1-342); conditions: protein: recombinant; tags: N-terminal GST; dsDNA, one strand shown
T3 sequence: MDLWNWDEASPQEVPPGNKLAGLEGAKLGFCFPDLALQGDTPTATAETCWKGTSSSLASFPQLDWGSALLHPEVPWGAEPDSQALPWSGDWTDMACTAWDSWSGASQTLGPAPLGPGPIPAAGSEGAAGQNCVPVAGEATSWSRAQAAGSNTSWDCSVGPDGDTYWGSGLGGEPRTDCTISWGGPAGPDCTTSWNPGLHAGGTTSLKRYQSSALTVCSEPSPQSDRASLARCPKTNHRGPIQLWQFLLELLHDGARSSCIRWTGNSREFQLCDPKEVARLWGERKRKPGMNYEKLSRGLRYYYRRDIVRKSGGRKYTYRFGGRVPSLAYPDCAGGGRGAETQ
Procedure, shortened: as §1

CRX = CRX (Homo sapiens, UniProt O43186 1-299); conditions: protein: recombinant; tags: N-terminal GST; dsDNA, one strand shown
Procedure, shortened: as §1

ETV1 = ETV1 (Homo sapiens, UniProt P50549 1-477); conditions: protein: recombinant; tags: N-terminal GST; dsDNA, one strand shown
Procedure, shortened: as §1

ERF = target: T4, ERF (Homo sapiens, UniProt P50548 1-548); conditions: protein: recombinant; tags: N-terminal GST; dsDNA, one strand shown
T4 sequence: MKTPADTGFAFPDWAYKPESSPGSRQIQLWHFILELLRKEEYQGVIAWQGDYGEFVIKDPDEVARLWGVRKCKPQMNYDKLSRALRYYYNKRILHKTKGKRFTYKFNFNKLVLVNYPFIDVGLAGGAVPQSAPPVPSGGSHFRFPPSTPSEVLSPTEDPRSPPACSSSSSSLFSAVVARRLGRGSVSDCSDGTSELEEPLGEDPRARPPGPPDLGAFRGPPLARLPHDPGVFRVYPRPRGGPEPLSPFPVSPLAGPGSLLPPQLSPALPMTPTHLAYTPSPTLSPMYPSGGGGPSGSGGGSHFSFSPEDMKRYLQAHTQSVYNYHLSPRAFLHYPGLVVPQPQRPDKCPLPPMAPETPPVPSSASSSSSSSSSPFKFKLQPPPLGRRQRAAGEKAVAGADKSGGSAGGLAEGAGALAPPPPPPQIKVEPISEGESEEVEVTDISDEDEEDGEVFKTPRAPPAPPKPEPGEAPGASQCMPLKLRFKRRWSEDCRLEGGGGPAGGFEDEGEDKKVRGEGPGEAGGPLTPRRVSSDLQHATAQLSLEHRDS
Procedure, shortened: as §1

ETV3L = target: T5, ETV3L (Homo sapiens, UniProt Q6ZN32 1-361); conditions: protein: recombinant; tags: N-terminal GST; dsDNA, one strand shown
T5 sequence: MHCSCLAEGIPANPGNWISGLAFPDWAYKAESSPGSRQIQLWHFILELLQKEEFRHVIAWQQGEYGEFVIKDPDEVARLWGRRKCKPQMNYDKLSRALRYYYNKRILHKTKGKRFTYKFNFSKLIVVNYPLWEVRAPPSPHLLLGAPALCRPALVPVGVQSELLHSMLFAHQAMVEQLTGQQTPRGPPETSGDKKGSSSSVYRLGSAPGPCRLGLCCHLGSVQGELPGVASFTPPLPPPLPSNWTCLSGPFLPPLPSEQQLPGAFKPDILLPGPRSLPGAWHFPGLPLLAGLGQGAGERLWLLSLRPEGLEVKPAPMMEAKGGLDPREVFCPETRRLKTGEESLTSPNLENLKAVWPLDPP
Procedure, shortened: as §1

ETS2 = target: T6, ETS2 (Homo sapiens, UniProt P15036 1-469); conditions: protein: recombinant; tags: N-terminal GST; dsDNA, one strand shown
T6 sequence: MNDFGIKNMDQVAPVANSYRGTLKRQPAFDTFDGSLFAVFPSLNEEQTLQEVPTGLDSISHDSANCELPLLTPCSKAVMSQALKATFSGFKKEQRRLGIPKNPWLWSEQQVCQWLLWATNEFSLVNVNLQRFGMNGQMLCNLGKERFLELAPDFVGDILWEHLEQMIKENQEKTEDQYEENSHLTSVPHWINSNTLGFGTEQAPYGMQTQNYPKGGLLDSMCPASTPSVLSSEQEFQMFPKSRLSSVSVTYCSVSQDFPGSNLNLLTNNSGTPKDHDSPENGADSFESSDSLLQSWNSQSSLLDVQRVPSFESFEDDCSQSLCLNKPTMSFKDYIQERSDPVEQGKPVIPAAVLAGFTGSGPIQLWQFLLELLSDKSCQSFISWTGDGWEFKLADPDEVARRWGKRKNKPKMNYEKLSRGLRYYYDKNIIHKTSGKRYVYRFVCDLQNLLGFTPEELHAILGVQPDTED
Procedure, shortened: as §1

SPDEF = target: T7, SPDEF (Homo sapiens, UniProt O95238 1-335); conditions: protein: recombinant; tags: N-terminal GST; dsDNA, one strand shown
T7 sequence: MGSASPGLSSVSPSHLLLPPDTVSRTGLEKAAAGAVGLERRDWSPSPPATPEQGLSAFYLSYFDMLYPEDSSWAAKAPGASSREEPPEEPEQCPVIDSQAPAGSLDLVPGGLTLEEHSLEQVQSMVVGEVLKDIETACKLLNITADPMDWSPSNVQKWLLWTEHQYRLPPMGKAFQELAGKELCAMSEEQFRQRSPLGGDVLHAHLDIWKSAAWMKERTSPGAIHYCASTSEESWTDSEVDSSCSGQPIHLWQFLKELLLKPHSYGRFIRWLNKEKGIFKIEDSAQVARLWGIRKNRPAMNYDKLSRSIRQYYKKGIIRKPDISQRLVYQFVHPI
Procedure, shortened: as §1

ELF5 = target: T8, ELF5 (Homo sapiens, UniProt Q9UKW6-2 1-255); conditions: protein: recombinant; tags: N-terminal GST; dsDNA, one strand shown
T8 sequence: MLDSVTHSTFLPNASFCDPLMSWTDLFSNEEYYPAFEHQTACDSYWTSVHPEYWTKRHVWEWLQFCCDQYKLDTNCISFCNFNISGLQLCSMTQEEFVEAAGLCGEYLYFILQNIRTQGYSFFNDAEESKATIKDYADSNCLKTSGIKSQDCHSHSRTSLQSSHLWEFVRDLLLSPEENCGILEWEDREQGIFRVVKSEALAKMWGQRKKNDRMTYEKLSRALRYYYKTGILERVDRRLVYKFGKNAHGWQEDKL
Procedure, shortened: as §1

ETV3 = target: T9, ETV3 (Homo sapiens, UniProt P41162-2 1-143); conditions: protein: recombinant; tags: N-terminal GST; dsDNA, one strand shown
T9 sequence: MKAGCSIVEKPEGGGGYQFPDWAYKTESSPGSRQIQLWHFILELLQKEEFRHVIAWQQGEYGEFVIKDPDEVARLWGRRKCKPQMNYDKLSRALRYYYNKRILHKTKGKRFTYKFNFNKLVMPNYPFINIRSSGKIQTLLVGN
Procedure, shortened: as §1

ETV6 = ETV6 (Homo sapiens, UniProt P41212 1-452); conditions: protein: recombinant; tags: N-terminal GST; dsDNA, one strand shown
Procedure, shortened: as §1

ETV7 = target: T10, ETV7 (Homo sapiens, UniProt Q9Y603 1-341); conditions: protein: recombinant; tags: N-terminal GST; dsDNA, one strand shown
T10 sequence: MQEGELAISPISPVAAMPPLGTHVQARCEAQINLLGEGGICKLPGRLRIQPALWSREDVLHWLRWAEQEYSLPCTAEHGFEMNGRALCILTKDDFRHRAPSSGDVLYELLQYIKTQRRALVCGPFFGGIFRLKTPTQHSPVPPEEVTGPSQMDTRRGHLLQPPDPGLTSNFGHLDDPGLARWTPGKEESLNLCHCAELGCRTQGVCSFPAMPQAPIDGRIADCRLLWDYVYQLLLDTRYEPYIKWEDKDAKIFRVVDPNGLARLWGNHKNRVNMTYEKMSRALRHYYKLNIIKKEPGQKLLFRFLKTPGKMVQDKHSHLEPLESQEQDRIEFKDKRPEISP
Procedure, shortened: as §1

CRX, sequence (O43186 whole entry): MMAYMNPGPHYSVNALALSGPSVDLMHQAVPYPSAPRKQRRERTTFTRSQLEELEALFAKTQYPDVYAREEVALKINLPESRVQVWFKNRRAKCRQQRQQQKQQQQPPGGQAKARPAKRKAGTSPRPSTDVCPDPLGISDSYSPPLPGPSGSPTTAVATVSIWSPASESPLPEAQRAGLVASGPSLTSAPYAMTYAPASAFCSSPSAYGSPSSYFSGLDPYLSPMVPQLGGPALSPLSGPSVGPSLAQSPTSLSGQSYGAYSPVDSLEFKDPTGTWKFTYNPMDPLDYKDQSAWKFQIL
HSF1, sequence (Q00613 whole entry): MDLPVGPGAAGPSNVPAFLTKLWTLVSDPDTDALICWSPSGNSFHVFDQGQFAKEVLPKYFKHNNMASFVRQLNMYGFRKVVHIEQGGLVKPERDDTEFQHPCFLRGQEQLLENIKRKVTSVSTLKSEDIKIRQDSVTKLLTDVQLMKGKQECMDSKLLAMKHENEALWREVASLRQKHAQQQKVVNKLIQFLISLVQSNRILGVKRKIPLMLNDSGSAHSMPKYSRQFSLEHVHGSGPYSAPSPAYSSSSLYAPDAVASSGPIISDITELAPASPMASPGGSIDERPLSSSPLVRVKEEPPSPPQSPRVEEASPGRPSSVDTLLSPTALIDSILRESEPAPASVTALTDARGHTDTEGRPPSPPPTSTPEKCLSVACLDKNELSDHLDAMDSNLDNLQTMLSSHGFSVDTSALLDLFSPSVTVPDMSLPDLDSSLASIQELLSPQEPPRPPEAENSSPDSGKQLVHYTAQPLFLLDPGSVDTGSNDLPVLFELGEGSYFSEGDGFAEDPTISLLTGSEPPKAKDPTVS
ETV5, sequence (P41161 whole entry): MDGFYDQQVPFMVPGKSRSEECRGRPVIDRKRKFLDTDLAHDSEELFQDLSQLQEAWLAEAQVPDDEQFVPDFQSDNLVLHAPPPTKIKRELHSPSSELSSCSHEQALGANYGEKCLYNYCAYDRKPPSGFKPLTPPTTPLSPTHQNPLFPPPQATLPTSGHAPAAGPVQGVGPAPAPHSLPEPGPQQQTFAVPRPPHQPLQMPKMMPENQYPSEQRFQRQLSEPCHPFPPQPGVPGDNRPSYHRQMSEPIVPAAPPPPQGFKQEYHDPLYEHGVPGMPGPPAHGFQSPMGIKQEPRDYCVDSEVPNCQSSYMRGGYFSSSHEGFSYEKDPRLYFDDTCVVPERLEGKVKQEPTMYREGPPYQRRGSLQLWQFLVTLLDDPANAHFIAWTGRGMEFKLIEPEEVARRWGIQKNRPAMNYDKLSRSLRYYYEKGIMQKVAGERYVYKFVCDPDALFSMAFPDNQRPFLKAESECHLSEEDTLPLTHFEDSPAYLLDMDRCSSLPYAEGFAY
ETV1, sequence (P50549 whole entry): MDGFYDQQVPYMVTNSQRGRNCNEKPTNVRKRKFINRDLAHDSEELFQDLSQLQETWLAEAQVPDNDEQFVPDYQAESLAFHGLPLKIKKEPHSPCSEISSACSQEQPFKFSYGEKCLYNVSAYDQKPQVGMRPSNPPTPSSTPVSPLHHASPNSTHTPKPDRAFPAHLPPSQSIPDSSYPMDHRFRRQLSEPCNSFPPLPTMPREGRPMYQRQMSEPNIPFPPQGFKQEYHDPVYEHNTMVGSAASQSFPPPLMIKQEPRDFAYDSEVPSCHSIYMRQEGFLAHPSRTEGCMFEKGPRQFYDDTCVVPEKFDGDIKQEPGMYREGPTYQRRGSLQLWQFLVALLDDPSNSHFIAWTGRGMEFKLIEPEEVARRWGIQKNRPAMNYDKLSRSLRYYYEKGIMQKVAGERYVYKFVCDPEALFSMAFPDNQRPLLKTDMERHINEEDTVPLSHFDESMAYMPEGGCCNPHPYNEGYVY
ELF4, sequence (Q99607 whole entry): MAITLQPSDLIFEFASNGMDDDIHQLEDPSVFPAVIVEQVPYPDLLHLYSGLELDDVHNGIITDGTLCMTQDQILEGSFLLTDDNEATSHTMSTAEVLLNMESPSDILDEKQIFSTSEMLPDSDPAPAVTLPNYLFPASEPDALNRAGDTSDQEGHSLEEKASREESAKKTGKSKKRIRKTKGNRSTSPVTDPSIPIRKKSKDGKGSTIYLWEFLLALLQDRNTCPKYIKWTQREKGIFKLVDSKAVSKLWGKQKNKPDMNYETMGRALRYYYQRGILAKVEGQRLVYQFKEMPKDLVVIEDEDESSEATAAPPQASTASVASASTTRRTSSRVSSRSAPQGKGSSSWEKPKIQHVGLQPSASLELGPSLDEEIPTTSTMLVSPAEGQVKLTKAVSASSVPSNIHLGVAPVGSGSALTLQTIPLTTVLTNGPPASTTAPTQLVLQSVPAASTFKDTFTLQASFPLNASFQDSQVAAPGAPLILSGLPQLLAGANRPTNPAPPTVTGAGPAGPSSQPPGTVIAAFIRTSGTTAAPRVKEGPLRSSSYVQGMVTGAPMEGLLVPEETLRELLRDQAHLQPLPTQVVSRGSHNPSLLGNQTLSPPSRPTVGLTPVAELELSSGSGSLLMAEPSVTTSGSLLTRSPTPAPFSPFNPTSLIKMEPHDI
ETV6, sequence (P41212 whole entry): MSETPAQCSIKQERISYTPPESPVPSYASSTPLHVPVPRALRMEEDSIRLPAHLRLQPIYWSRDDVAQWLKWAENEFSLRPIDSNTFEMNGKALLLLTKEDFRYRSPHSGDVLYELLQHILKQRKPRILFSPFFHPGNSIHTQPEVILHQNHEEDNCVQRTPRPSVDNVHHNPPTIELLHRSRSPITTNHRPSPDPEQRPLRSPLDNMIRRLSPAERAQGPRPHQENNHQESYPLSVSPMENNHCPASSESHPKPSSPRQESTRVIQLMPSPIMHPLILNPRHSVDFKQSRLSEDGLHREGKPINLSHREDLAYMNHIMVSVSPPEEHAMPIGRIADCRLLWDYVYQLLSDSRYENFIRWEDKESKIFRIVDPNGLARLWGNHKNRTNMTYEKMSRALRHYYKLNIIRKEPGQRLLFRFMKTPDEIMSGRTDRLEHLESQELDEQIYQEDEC

Row | Sequence | binding signal (FEV) | binding signal (ETV5) | binding signal (HSF1) | binding signal (SPIC) | binding signal (ELF4) | binding signal (ETV2) | binding signal (CRX) | binding signal (ETV1) | binding signal (ERF) | binding signal (ETV3L) | binding signal (ETS2) | binding signal (SPDEF) | binding signal (ELF5) | binding signal (ETV3) | binding signal (ETV6) | binding signal (ETV7)
1 | ATCGTC | 1.02 fold enrichment (6-mer frequency, TF over GST control) | 1.06 fold enrichment (6-mer frequency, TF over GST control) | 1.06 fold enrichment (6-mer frequency, TF over GST control) | 1.06 fold enrichment (6-mer frequency, TF over GST control) | 1.07 fold enrichment (6-mer frequency, TF over GST control) | 1.02 fold enrichment (6-mer frequency, TF over GST control) | 1.09 fold enrichment (6-mer frequency, TF over GST control) | 1.14 fold enrichment (6-mer frequency, TF over GST control) | 1.13 fold enrichment (6-mer frequency, TF over GST control) | 1.09 fold enrichment (6-mer frequency, TF over GST control) | 1.05 fold enrichment (6-mer frequency, TF over GST control) | 1.05 fold enrichment (6-mer frequency, TF over GST control) | 1.07 fold enrichment (6-mer frequency, TF over GST control) | 1.06 fold enrichment (6-mer frequency, TF over GST control) | 1.06 fold enrichment (6-mer frequency, TF over GST control) | 
2 | CTAGGC | 1.16 fold enrichment (6-mer frequency, TF over GST control) | 1.06 fold enrichment (6-mer frequency, TF over GST control) | 1.22 fold enrichment (6-mer frequency, TF over GST control) | 1.15 fold enrichment (6-mer frequency, TF over GST control) | 1.16 fold enrichment (6-mer frequency, TF over GST control) | 1.21 fold enrichment (6-mer frequency, TF over GST control) | 1.17 fold enrichment (6-mer frequency, TF over GST control) | 1.04 fold enrichment (6-mer frequency, TF over GST control) |  | 1.07 fold enrichment (6-mer frequency, TF over GST control) | 1.01 fold enrichment (6-mer frequency, TF over GST control) | 1 fold enrichment (6-mer frequency, TF over GST control) | 1.04 fold enrichment (6-mer frequency, TF over GST control) | 1.09 fold enrichment (6-mer frequency, TF over GST control) | 1.06 fold enrichment (6-mer frequency, TF over GST control) | 1.2 fold enrichment (6-mer frequency, TF over GST control)
